# PubChem BioAssay (NCI)
# Compounds without any hit were thinned out: in the full panel of roughly 83,000, 20% have a hit.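 A percent growth of 40 corresponds to 60% growth inhibition; 0 means no net growth; -100 means all cells died. Active threshold: below 10.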 Unmarked numbers belong to inactive results. Calls of active or inactive are those of the source.
# Tests used:
# Assay in all cases: NCI-60 one-dose screen, 48 h (100 = growth as untreated, 0 = no growth, -100 = all killed)
# Conditions in all cases: 10 µM
# [1] = tested on: SK-MEL-2 melanoma
# [2] = tested on: EKVX NSCLC
# [3] = tested on: SN12C renal
# [4] = tested on: UO-31 renal
# [5] = tested on: TK-10 renal
# [6] = tested on: ACHN renal
# [7] = tested on: CAKI-1 renal
# [8] = tested on: CCRF-CEM leukemia
# [9] = tested on: MOLT-4 leukemia
# [10] = tested on: A498 renal
SMILES,growth [1],growth [2],growth [3],growth [4],growth [5],growth [6],growth [7],growth [8],growth [9],growth [10]
COc1cc(Cn2c(-c3ccccc3)c(Cl)c3c2-c2oncc2CC3)cc(OC)c1,75.3%,90.6%,92%,-7.99% (active),104%,69.2%,47.3%,9.93% (active),5.45% (active),–
Cc1noc(C)c1-c1ccc2nc(NC(=O)[C@H]3CCN(C#N)C3)cn2c1,74.1%,94%,–,66.9%,81.2%,65.3%,74.4%,105%,95.9%,88.9%
Cc1cc(=O)oc2cc(OCc3cn(CC(O)CO)nn3)ccc12 (centres undefined),115%,97%,102%,–,105%,105%,109%,92.5%,98.6%,–
Nc1nc(SCC#CCCl)c2[nH]cnc2n1,57.2%,54.4%,44.8%,-6.63% (active),37%,44%,9.59% (active),23.3%,35.8%,–
CN(C)c1ccc2cc(-c3cc4c(oc3=O)-c3ccccc3OC4O)c(=O)oc2c1 (centres undefined),-38.2% (active),22.6%,57.9%,–,-36.4% (active),4.78% (active),-4.81% (active),-20.5% (active),-64.7% (active),13.2%
C/C(=N\NC(=O)c1sc(=S)n(C)c1N)c1cc2ccccc2o1,74.4%,64.8%,72.2%,–,56.6%,59.7%,50%,51.2%,35.7%,33.3%
CC(=O)Nc1nc(C)c(C(=O)NNC=O)s1,62.7%,101%,98.7%,100%,–,108%,109%,101%,98.1%,104%
Nc1cc(O)cc(O)c1,98.7%,97.1%,–,97.8%,87.4%,105%,96.2%,114%,104%,116%
C(=C\c1nc2ccccc2s1)/c1ccc(N2CCOCC2)s1,81.2%,87.8%,93.8%,–,89.6%,63.4%,83.3%,58.2%,51%,86.4%
N#C/C(=C\N1C(=O)/C(=C/c2cccc([N+](=O)[O-])c2)SC1=S)c1nc2ccccc2s1,73.1%,81%,94.9%,56.3%,120%,81.5%,–,85.9%,87%,71.8%
CCOC(=S)Sc1ccc([N+](=O)[O-])cc1[N+](=O)[O-],91.4%,98%,–,78.1%,94%,60.4%,29.9%,14.4%,48.5%,88.2%
CC(=O)OC1Oc2ccccc2-c2oc(=O)c(-c3ccc(F)cc3)cc21 (centres undefined),86.2%,34.2%,88.3%,–,92.9%,104%,93.1%,91.5%,88.6%,-16.1% (active)
O=c1oc2c3ccc4cnccc4c3[nH]c2c2ccccc12,67.1%,74.2%,73.8%,–,79.3%,63.5%,54.3%,-1.54% (active),13.7%,55.5%
O=C(O)c1cc(C(F)(F)F)cc(C(F)(F)F)c1,97.1%,105%,104%,77.8%,135%,105%,99.6%,102%,95%,–
CC(C)c1[nH]nc2c(NCc3ccc(-c4ccccn4)cc3)nc(SCCN)nc12,-82.1% (active),1.6% (active),–,0.673% (active),-2.72% (active),6.26% (active),25.6%,-0.568% (active),-0.423% (active),-69.5% (active)
COc1ccc(-c2csc(-c3cc(Cl)cc(Cl)c3Cl)n2)cc1,96.3%,80.5%,91.3%,–,118%,89.7%,85.9%,97.4%,89%,52.1%

SMILES,growth [1],growth [2],growth [3],growth [4],growth [5],growth [6],growth [7],growth [8],growth [9],growth [10]
O=C1/C(=C/c2ccc(O)cc2O)N=C2SCCCN12,109%,96.3%,–,97.6%,88.4%,97.6%,97.4%,111%,93.8%,90.1%
O=C(O)CCCCSCCCCC(=O)O,93.2%,106%,–,92.7%,92%,104%,100%,95.8%,93.1%,118%
Clc1cc(Cl)c(Cl)c(-c2nc(-c3cccnc3)cs2)c1,99.3%,93.2%,94.2%,–,82.6%,61.5%,–,62.6%,56.9%,104%
Cc1ccc2oc(=O)cc(/C(=C3/C=CC=N3)c3ccc[nH]3)c2c1,2.71% (active),16.5%,–,5.2% (active),1.86% (active),10%,3.96% (active),10.4%,-3.84% (active),-9.36% (active)
CCCC(C)c1ccc(OCCCCCCN2CCNCC2)cc1 (centres undefined),79%,67.3%,–,78.7%,85%,49.5%,18.2%,4.49% (active),-27.6% (active),50.5%
CN(C)c1ccc2c(c1)OC(N)=C(C#N)C2c1ccc2c(c1)CCO2 (centres undefined),32.1%,35.9%,–,38.2%,79.1%,37.4%,37%,28.7%,34.5%,-9.63% (active)
N#CC1C=Cc2c(ccc3ccccc23)N1C(=O)c1ccccc1 (centres undefined),40.7%,17.3%,39.1%,38.2%,52.8%,42.7%,20.6%,20.3%,18.9%,–
COc1ccc(-c2nnc(N3CCN(C(=O)CN4CCN(c5ccc(Cl)cc5)CC4)CC3)nc2-c2ccc(OC)cc2)cc1,65.7%,45.4%,57.5%,–,90.6%,85%,–,47.2%,8.77% (active),–
COC(=O)[C@]12CC[C@@H](C)[C@H](C)[C@@H]1C1=CC[C@@H]3[C@@]4(C)C[C@@H](O)[C@H](O)[C@@](C)(CO)[C@@H]4[C@H](O)C[C@@]3(C)[C@]1(C)CC2,-88.2% (active),-33.1% (active),–,-52.2% (active),-56.9% (active),-48.3% (active),0.468% (active),-43.7% (active),-51.9% (active),-80.2% (active)
COc1ccc(NC(=O)CCn2cnc3c(cc(-c4ccccc4)n3-c3ccccc3)c2=O)cc1,104%,85.8%,85.1%,88.8%,105%,82%,78.3%,93.3%,104%,–
CCOC(=O)c1c(C(F)(F)F)n([O-])c2ccc(OC)cc2[n+]1=O,46.4%,9.51% (active),22.6%,–,49.8%,32.1%,–,5.58% (active),5.77% (active),50.8%
CC(=O)OC1Oc2ccccc2-c2oc(=O)c(-c3cc(=O)oc4cc(O)ccc34)cc21 (centres undefined),87.3%,86.6%,95.6%,–,82.5%,85.8%,93.7%,32.1%,42.8%,54.8%
CCOC(=O)Nc1ccc2c(c1)C(=O)N(CCOC)c1ccccc1O2,39.9%,45.4%,–,62.2%,58.7%,48.1%,38.7%,20.6%,35%,4.67% (active)
CCCCn1c(=O)[nH]c2c(c1=O)C(c1ccc(Cl)cc1)c1c([nH]c(=O)n(CCCC)c1=O)N2,108%,99.9%,–,94.9%,91.3%,105%,95.6%,108%,104%,103%
CCOc1ccc(-n2cc(-c3ccc(N(C)C)cc3)[n+]3c2CCCCC3)cc1,-7.29% (active),14.1%,–,66.1%,8.78% (active),22.2%,60.9%,28.3%,13.4%,-10.2% (active)
